For 9 compounds, outcome and AC50 results are on record in PubChem BioAssay AID2283131 (EPA ToxCast).

Broadly, the AC50 is the midpoint of the concentration-response curve, whichever way the signal moves.

The structures appear in SMILES notation. Records with an inconclusive call do not appear. The source made the active and inactive calls. Rule for the calls: active = hit-call score of the fitted dose curve at least 0.9, where 1 is the maximum; inconclusive = response in the unintended direction; inactive = score below 0.9.

human Bruton's Tyrosine Kinase (BTK), BTK (gene 695), sequence (Q06187 whole entry, looked up): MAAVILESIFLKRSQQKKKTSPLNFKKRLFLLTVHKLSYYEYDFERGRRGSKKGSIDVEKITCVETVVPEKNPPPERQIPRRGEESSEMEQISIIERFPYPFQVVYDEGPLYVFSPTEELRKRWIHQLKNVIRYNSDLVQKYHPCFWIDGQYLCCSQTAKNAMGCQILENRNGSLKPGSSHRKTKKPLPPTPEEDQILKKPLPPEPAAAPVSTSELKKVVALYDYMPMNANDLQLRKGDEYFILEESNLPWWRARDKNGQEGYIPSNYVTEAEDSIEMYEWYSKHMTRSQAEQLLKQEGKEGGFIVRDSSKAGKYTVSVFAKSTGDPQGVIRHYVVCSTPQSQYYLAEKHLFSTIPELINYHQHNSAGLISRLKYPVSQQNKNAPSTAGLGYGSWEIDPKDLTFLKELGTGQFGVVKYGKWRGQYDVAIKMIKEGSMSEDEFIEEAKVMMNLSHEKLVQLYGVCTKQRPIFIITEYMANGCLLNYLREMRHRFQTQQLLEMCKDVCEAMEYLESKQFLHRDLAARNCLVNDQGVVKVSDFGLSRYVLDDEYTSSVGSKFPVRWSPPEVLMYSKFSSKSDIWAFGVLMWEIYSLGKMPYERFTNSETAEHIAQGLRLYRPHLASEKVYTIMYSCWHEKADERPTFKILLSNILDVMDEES

The target of this assay is human Bruton's Tyrosine Kinase (BTK), BTK (gene 695) (UniProt Q06187). Briefly: NVS_ENZ_hBTK: NovaScreen (NVS) Enzymatic Assay for human Bruton's Tyrosine Kinase (BTK). How it is done:
NVS_ENZ_hBTK is a biochemical, single-readout assay that uses extracted gene-proteins in a cell-free assay. Measurements were taken 1 hour after chemical dosing in a 96-well plate.NVS_ENZ_hBTK is one of one assay component(s) measured or calculated from the NVS_ENZ_hBTK assay. It is designed to make measurements of enzyme activity, a form of enzyme reporter, as detected with fluorescence intensity signals by Fluorescence and electrophoretic mobility shift technology.Data from the assay component NVS_ENZ_hBTK was analyzed into 1 assay endpoint. This assay endpoint, NVS_ENZ_hBTK, was analyzed in the positive analysis fitting direction relative to DMSO as the negative control and baseline of activity. Using a type of enzyme reporter, loss-of-signal activity can be used to understand changes in the enzymatic activity as they relate to the gene BTK. Furthermore, this assay endpoint can be referred to as a primary readout, because this assay has produced multiple assay endpoints where this one serves a enzymatic activity function. To generalize the intended target to other relatable targets, this assay endpoint is annotated to the kinase intended target family, where the subfamily is non-receptor tyrosine kinase.
Binding assays used specific radioligands (tritiated, iodinated) with non-radioactive competitive displacement ligands in agonist or antagonist protocols (as indicated) and various reference compounds and inhibitors to titrate specific binding to receptors and transporters. Most enzyme assays (CYPs, kinases, phosphatases, proteases, HDACs) used recombinant protein and specific substrates (fluorescence mostly, some colorimetric and radioactive) and inhibitors, followed by a biochemical separation of substrate and product. All assays for the biochemical HTS were initially run in duplicate at a single concentration (10 uM for CYP450 assays and 25 uM for all others). […] Each assay was run with positive and negative controls, and concurrent controls on every plate. The follow-up (secondary) screen tested active chemical-pairs in concentration series, as well as a few additional assays not tested in the primary screen, some selected negative inactives, and several cases re-run in the concentration series for confirmatory purposes.
On to `N#Cc1c(Cl)c(Cl)c(Cl)c(C#N)c1Cl`, for which the result was inactive.
Turning to `O=C(O)C(F)(F)C(F)(F)C(F)(F)C(F)(F)C(F)(F)C(F)(F)C(F)(F)F`, the outcome was inactive.
Same read-out and setting: the value for `S=C1NCCN1` was “inactive”; that for `CCCOc1nn(C(=O)NS(=O)(=O)c2ccccc2C(=O)OC)c(=O)n1C` was “inactive”; that for `Fc1ccc(Oc2ccnc3cc(Cl)cc(Cl)c23)cc1` was “inactive”.
As to `O=S(=O)(O)C(F)(F)C(F)(F)C(F)(F)C(F)(F)C(F)(F)C(F)(F)C(F)(F)C(F)(F)F`, the concentration at half-maximal activity (AC50) was 17.4 µM (active).
With `O=[N+]([O-])/N=C1\NCCN1Cc1ccc(Cl)nc1`, the outcome was inactive.
As to `CNC(=O)Oc1cccc2c1OC(C)(C)O2`, the result was inactive.
As to `Cc1ccccc1CO[C@@H]1C[C@@]2(C(C)C)CC[C@]1(C)O2`, the compound was classed as inactive.
